Results as given in PubChem BioAssay (Tox21).
Records with an inconclusive call do not appear. A call without a number means that no potency is given here. Unmarked numbers belong to inactive results. Calls of active or inactive are those of the source. The call rests on the fitted dose curve; in most records, active means well fitted activation curve with a large enough effect in the signal ratio in the repeat runs (not every such curve was filed as active); inconclusive means weak or mixed curves, or effect the other way; inactive means no such curve, though single readings can be large or run the other way; the % refers to the signal ratio.

Experiment: qHTS assay for small molecule agonists of the antioxidant response element (ARE) signaling pathway (AID 743202)
Details: HepG2 ARE-bla reporter, beta-lactamase FRET, 16 h; series mostly up to 73.3 µM
Excerpt: U.S. Tox21 Program National Center for Advancing Translational Sciences [NCATS] NIH Chemical Genomics Center [NCGC] U.S. Environmental Protection Agency [EPA] National Institutes of Environmental Health Sciences [NIEHS] National Toxicology Program [NTP] U.S. Food and Drug Administration [FDA] Tox21 Assay Overview: Oxidative stress has been implicated in the pathogenesis of a variety of diseases ranging from cancer to neurodegeneration. The antioxidant response element (ARE) signaling pathway plays an important role in the amelioration of oxidative stress. The CellSensor ARE-bla HepG2 cell line (Invitrogen) can be used for analyzing the Nrf2/antioxidant response signaling pathway. Nrf2 (NF-E2-related factor 2) and Nrf1 are transcription factors that bind to AREs and activate these genes. The CellSensor ARE-bla Hep G2 cell line contains a beta-lactamase reporter gene under control of the Antioxidant Response Element (ARE) stably integrated into HepG2 cells. The activation of the report gene under culture conditions can be detected by fluorescence intensity. This cell line has been used to screen the Tox21 10K compound library to identify agonists that induce oxidative stress.
Tox21 Assay Protocol Summary: The ARE-bla cells were dispensed at 2,000 cells/5 ul/well in 1536-well black wall/clear bottom plates using a Multidrop dispenser. After the assay plates were incubated at a 37 C/5% CO2 incubator for 5 hours, 23 nL of compounds dissolved in DMSO, positive controls or DMSO only was transferred to the assay plate by a pin tool. The plates were incubated at 37 C for 16 hours. After 1 uL of LiveBLAzer B/G FRET substrate was added using a Flying Reagent Dispenser, the plates were incubated at room temperature for 2 hours, and fluorescence intensity was measured by an Envision plate reader.

SMILES	Potency	activation
CC(=O)c1cnccn1	inactive	–
CC(C)C(=O)OC(=O)C(C)C	inactive	–
CC1=NN(c2cc(S(=O)(=O)O)ccc2Cl)C(=O)C1N=Nc1ccccc1 (stereo not given)	inactive	–
COc1ccc2cc1Oc1cc3c(cc1OC)CC[N+](C)(C)[C@H]3Cc1ccc(cc1)Oc1c(OC)c(OC)cc3c1[C@@H](C2)[N+](C)(C)CC3	inactive	–
CC(C)C[C@@H](N)C(=O)O	inactive	–
Cc1onc(-c2c(Cl)cccc2Cl)c1C(=O)Cl	inactive	–
CC(C)[C@H]1CC[C@@H](C)CC1=O	inactive	–
C[N+]1(CC2COC(c3ccccc3)(c3ccccc3)O2)CCCCC1 (stereo not given)	inactive	–
CCN(Cc1ccccc1)c1ccccc1	inactive	–
C=CC(C)(CCC=C(C)C)OC(=O)CC (stereo not given)	inactive	–
CN(C)CCCCCCN(C)C	inactive	–
Cc1ccnc(NS(=O)(=O)c2ccc(N)cc2)n1	inactive	–
CC(C)(C)C(=O)Oc1ccc(S(=O)(=O)Nc2ccccc2C(=O)NCC(=O)O)cc1	inactive	–
CC(=O)c1ccccc1[N+](=O)[O-]	inactive	–
CC(N)C12CC3CC(CC(C3)C1)C2 (stereo not given)	inactive	–
NC(=O)N[C@@H](CCC(=O)O)C(=O)O	inactive	–
CCCCCCCC1CCCC1=O (stereo not given)	inactive	–
CCCCCCCCCCOc1cc2c(=O)c(C(=O)OCC)c[nH]c2cc1OCC	–	-0.445% [at 8.36 µM]
CC(=O)C1CCCCC1=O (stereo not given)	inactive	–
CCCOC(=O)CC	inactive	–

SMILES	Potency	activation
CC(C)CCCO	inactive	–
C[N+]1(C)CCCC(OC(=O)C(O)(c2ccccc2)c2ccccc2)C1 (stereo not given)	inactive	–
CCOc1c(N2CCOCC2)cnn(C)c1=O	inactive	–
O=C(O)CNC(=O)c1ccc(CO)o1	inactive	–
CCC(=O)OCc1ccccc1	inactive	–
C=C[Si](OC(C)=O)(OC(C)=O)OC(C)=O	inactive	–
CC(=O)NC(=O)c1ccccc1O	inactive	–
Cc1nc2ccc(CN(C)c3ccc(C(=O)N[C@@H](CCC(=O)O)C(=O)O)s3)cc2c(=O)[nH]1	inactive	–
O=C1NC(=O)C2CC=CCC12 (stereo not given)	inactive	–
CN(C)C(=O)Oc1cccc([N+](C)(C)C)c1	inactive	–
CC(C)(C#N)Nc1nc(Cl)nc(NC2CC2)n1	inactive	–
CCCc1ncc(C[n+]2ccccc2C)c(N)n1	inactive	–
C[C@H]1[C@H](NC(=O)/C(=N/OC(C)(C)C(=O)O)c2csc(N)n2)C(=O)N1S(=O)(=O)O (stereo in doubt)	inactive	–
CC(C)C1CCC(O)CC1 (stereo not given)	inactive	–
COC(=O)C1=C(C)NC(C)=C(C(=O)OC(C)C)C1c1cccc2nonc12 (stereo not given)	inactive	–
Cc1ccc(-c2ncc(Cl)cc2-c2ccc(S(C)(=O)=O)cc2)cn1	inactive	–
CN(C)CCN(C)CCN(C)C	inactive	–
O=C(O)CCSCCC(=O)O	inactive	–
CC(=O)N1C[C@H](O)C[C@H]1C(=O)O	inactive	–
CCCCOCCOC(=O)CCCCCCCCC(=O)OCCOCCCC	inactive	–
